Assay outcomes (PubChem BioAssay)
HCV inhibitor = qHTS Assay for Inhibitors of Hepatitis C Virus (HCV); AID 651820, 2012; actives 3.4% (n = 340,000); Huh7.5.1 HCVcc-Cre infection, luciferase reporter, 44 h; Potency, µM (titrated, usually from 41.8 µM), inactives show top-dose activity change, negative = inhibition, actives largely listed as inhibitors
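1,000 cells/well; 4 h culture; + compound; + HCVcc-Cre (~0.5 moi); 44 h; luciferase substrate, RT 15 min; read 15 sec.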
FMDV antiviral = High Throughput Screening for Foot and Mouth Disease Virus Antivirals; actives 1.2% (n = 410,000); Potency, µM (series often up to 57.9 µM), inactives show at the highest dose activity change, negative = inhibition, hits mostly inhibitors; FMDV antiviral cell-based qHTS; calls by dose curve; tested in HEK293T cells; further: read-out not given here; nearly all actives have a fitted effect of over 45% in size
Sm TGR inh = qHTS Assay for the Inhibitors of Schistosoma Mansoni Peroxiredoxins; Schistosoma mansoni thioredoxin glutathione reductase (TGR), Q962Y6; purified TGR, DTNB reduction, TNB absorbance 405 nm; Potency, µM (doses to about 114 µM), for inactives: top-dose activity change, negative = inhibition, most hits filed as inhibitors; actives 3% (n = 360,000); AID 485364, 2010; further: nearly all actives have a fitted effect of over 60% in size
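TGR 20 nM + NADPH 100 uM (dispensed conc.), cpd preinc 15 min RT; start with NADPH (500 uM addition) then DTNB (15 mM addition). Kinetic TNB absorbance, 405 nm filter. Four-parameter Hill fit across titration.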
RE007 growth inh = qHTS Assay for Inhibitors of the HIV-1 protein Vpr | Potency, µM (top dose mostly 92.2 µM), for inactives: at the top dose activity change, negative = less growth, actives largely listed as inhibitors | actives 0.21% (n = 360,000) | S. pombe RE007 Vpr strain, BacTiter-Glo ATP luminescence, 24 h | AID 651644, 2012; active means well fitted falling curve with a large enough effect; inconclusive means small, poorly fitted or top-dose-only effect; inactive means no such curve, though single readings can be large or run the other way; further: nearly all actives have a fitted effect of over 50% in size
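Fission yeast RE007 carrying one integrated HIV-1 vpr copy, seeded at OD 0.01 in PMG+AL medium with 23 nL pinned compound. Grown 24 h at 30 degrees; viability read by BacTiter-Glo luminescence after 5 min.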
MARV entry inh = qHTS for inhibitors of binding or entry into cells for Marburg Virus; Marburg virus pseudotyped entry inhibition, cell reporter; Potency, µM (doses to about 37.8 µM), for the others: at the highest dose activity change, negative = inhibition, actives largely listed as inhibitors; actives 1.8% (n = 300,000); calls by dose curve; tested in HEK293 cells
LASV entry inh = qHTS for Inhibitors of binding or entry into cells for Lassa Virus | Lassa virus pseudotype entry inhibition, cell reporter | Potency, µM (series often up to 37.9 µM), without a hit: top-dose activity change, negative = inhibition, usual class: inhibitors | actives 1.2% (n = 300,000); calls by dose curve; tested in HEK293 cells; further: nearly all actives have a fitted effect of over 50% in size
* hit, by the source's call; u = inconclusive; x = not tested or not shown; [ ] = another dose, or the depositor's remark. Most compounds without a hit are left out; they make up all but 7.2% or so of the library. Unless noted, the call rests on the fitted dose curve; in most records, active means well fitted curve in the direction sought with a large enough effect; inconclusive means small, poorly fitted or top-dose-only effect, or another doubt; inactive means no such curve, though single readings can be large; an effect the other way counts as inactive or inconclusive. On the % scale 0 is the no-effect control and ±100 the full control effect; potency means the concentration at half of the fitted maximal effect.

SMILES | HCV inhibitor | FMDV antiviral | Sm TGR inh | RE007 growth inh | MARV entry inh | LASV entry inh
COc1ccc(/C=N\NC(=O)c2ccccc2Cl)cc1COc1c(F)c(F)c(F)c(F)c1F | 2.2µM* | u | 0% | 4% | u | u
CCC1(C2CCN(C(=O)c3ccccc3C(C)=O)CC2)NC(=O)N(CCc2scnc2C)C1=O (configuration not stated) | x | -9% | x | x | x | x
COc1cccc(Cn2c(=O)c(C)nc3cnc(OCc4ccccc4)nc32)c1 | x | -20% | x | x | x | x
CCCC1=Nc2cc(C(=O)NCCc3ccccc3)ccc2Sc2ccc(C)cc21 | x | -2% | 3% | x | u | -11%[46.1 µM]
Cc1cc(Cl)nc2ccc(Cc3ccc4nc(Cl)cc(C)c4c3)cc12 | 10µM* | u | 2% | x | x | x
CC#CCN(Cc1ccco1)C(=O)c1ccc(OC2CCN(Cc3ccccn3)CC2)cc1 | -28% | -3% | 79µM* | -15% | -6% | -1%
CN(C)CCCNC(=S)N(Cc1cccs1)Cc1cc2cc3c(cc2[nH]c1=O)OCCO3 | 2.5µM* | -16% | u | -17% | 23µM* | u
CCOc1ccc(C(=O)CCC(=O)Nc2cccc(S(=O)(=O)N3CCCCC3)c2)cc1 | u | 0% | 1% | 3% | u | 10µM*
COc1ccc(NC(=O)Cn2cc(C(=O)c3ccco3)c3ccccc32)cc1 | 3.5µM* | 5% | 0% | 6% | 0% | 8%
CC(=O)N1CCCc2cc(S(=O)(=O)NCc3ccc(N(C)C)cc3)ccc21 | x | -6% | -2% | x | x | 2%[46.1 µM]
CC(=O)c1ccc(NC(=O)CN(C)S(=O)(=O)c2cc3c(cc2Cl)NC(=O)CO3)cc1 | x | 0% | 1% | x | x | 6%[46.1 µM]
CCN1CCN(C(c2ccc(SC)cc2)c2c(O)cc(C)n(CCOC)c2=O)CC1 (configuration not stated) | x | -24% | 7.1µM* | x | x | u
Cc1cc2c(c(=O)o1)[C@H]1O[C@](c3ccsc3)(Cc3ccccc31)O2 | x | x | x | x | 10%[14.2 µM] | x
COc1cc(OC)cc(-c2sc3ccc(OC)cc3c2-c2ccc(O)cc2)c1 | u | -18% | x | -2% | x | x
CCOc1ccc(-c2cc(C(=O)NCCCN3CCN(CC)CC3)c3ccccc3n2)cc1 | 8.9µM* | 31% | -15% | 9% | u | -2%
Cc1ccc(N(C)S(=O)(=O)c2cccc(C(=O)Nc3ccc(N4CCOCC4)cc3)c2)cc1 | 6.3µM* | 25µM* | u | 3% | x | x
O=C(N/N=C/c1ccc(F)cc1)c1cc(-c2ccc3c(c2)OCO3)n[nH]1 | u | -6% | -2% | 13% | 1%[46.1 µM] | 8.9µM*
Cc1ccc(NC(=O)C(Cc2c[nH]c3ccccc23)NC(=O)OCC(C)C)cc1 (configuration not stated) | x | 13% | 17% | x | u | u
CC(=O)c1c(C(C)=O)c(C)n(-c2nc(-c3ccc(Br)cc3)c(C)s2)c1C | u | u | 0% | 42% | u | 16µM*
COC(=O)/C(=C\c1ccc([N+](=O)[O-])o1)NC(=O)c1ccccc1 | u | -4% | u | -4% | -18% | -13%
COc1ccc(S(=O)(=O)N2CCCCCC2)cc1C(=O)N(C)Cc1ccc(F)cc1 | -18% | -26% | -5% | 6% | u | u
Cn1c(=O)c([N+](=O)[O-])c(-n2ccnc2)c2ccccc21 | u | 32µM* | 35µM* | -2% | u | u
O=c1c(-c2cccs2)nc2cnc(Oc3ccccc3)nc2n1C1CC1 | x | -6% | x | x | x | x
O=C(Nc1ccc2nsnc2c1)c1ccc2c(c1)OCO2 | 2% | -2% | 14% | -11% | u | 12µM*
O=C(NNC(=O)c1ccccc1O)c1ccc(-c2ccc([N+](=O)[O-])cc2)o1 | u | -11% | 0% | -12% | -5%[46.1 µM] | u
Cc1ccc(NC(=O)CSc2nnc(-c3ccco3)o2)cc1 | 33% | 11% | 79µM* | -4% | -3%[46.1 µM] | 3%
